This is an account of results in PubChem BioAssay (Tox21).

Assay [1] can be described thus: qHTS assay to identify small molecule antagonists of the sonic hedgehog signaling (Shh) pathway (AID 1259369; calls by dose curve; note: nearly all actives have a fitted effect of over 45% in size; note: potency is the fitted concentration of half-maximal effect). The gist of the method: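 Conditioned medium drives Shh signalling in 3T3Gli1-Luc cells; compounds in DMSO co-applied, 24hr at 37 C, then luciferase luminescence.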
(Quantitative high-throughput screening tests each substance at several concentrations.)

A short description of assay [2]: qHTS assay to identify small molecule agonists of the estrogen receptor beta (ER-beta) signaling pathway - cell viability counter screen (AID 1259380). Note: nearly all actives have a fitted effect of over 30% in size. Note: potency is the fitted concentration of half-maximal effect. The gist of the method:
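Cells used were ER-beta-UAS-bla HEK293T in medium with 2% charcoal-stripped FBS. They were treated for 16 hr at 37C. Viability came from CellTiter-Glo luminescence.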

For assay [3], the target named is Androgen receptor (Homo sapiens) (UniProt P10275). Briefly: qHTS assay to identify small molecule agonists of the androgen receptor (AR) signaling pathway in the presence of an antagonist (AID 1259381; calls by dose curve; note: nearly all actives have a fitted effect of over 15% in size). In outline:
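Using human MDA-kb2 cells with an MMTV promoter–luciferase construct (AR and GR response elements), agonist activity is scored under 3.0uM nilutamide (final) co-treatment; 16hr incubation, 37C, luminescence readout via ONE-Glo.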

For assay [4], the target named is Estrogen receptor (Homo sapiens) (UniProt P03372). As to the kind of experiment: qHTS assay to identify small molecule agonists of the estrogen receptor alpha (ER-alpha) signaling pathway in the presence of an antagonist (AID 1259383; calls by dose curve; note: top concentration of the series differs between compounds; nearly all actives have a fitted effect of over 15% in size). The gist of the method:
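Using VM7Luc4E2 cells seeded 24hr before treatment, antagonist ICI-182,780 (10.0nM final) was added, followed by compounds at 15 concentrations. Plates incubated 22hr; ONE-Glo luminescence quantified reporter activity.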

A short description of assay [5]: qHTS assay to identify small molecule agonists or antagonists of the thyroid stimulating hormone receptor (TSHR) signaling pathway - wild type cell line counter screen (AID 1259384; calls by dose curve). In outline: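 Wild-type Hek293 cells, 800/well, 18 h at 37C, then compound with Ro20-1724 for 30 min RT. cAMP by HTRF (cAMP-d2/anti-cAMP cryptate), 1 h RT, fluorescence read. 15 concentrations, triplicates.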

In assay [6] the target is Thyrotropin receptor (Homo sapiens) (UniProt P16473). As to the kind of experiment: qHTS assay to identify small molecule antagonists of the thyroid stimulating hormone receptor (TSHR) signaling pathway (AID 1259385; calls by dose curve; note: nearly all actives have a fitted effect of over 20% in size). In outline:
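TSHR-HEK293 cells (800/well) plated 18 h, then compounds with Ro20-1724 and TSH at 1.5 ng/mL final, 30 min at room temperature. cAMP quantified by HTRF (cAMP-d2/anti-cAMP-cryptate, 1 h); 15 concentrations in triplicate.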

Assay [7] is described as follows: qHTS assay to identify small molecule agonists of the estrogen receptor alpha (ER-alpha) signaling pathway in the presence of an antagonist - cell viability counter screen (AID 1259386).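 Note: series mostly up to about 92 µM; cells exposed to compounds for 22 h at 37 °C before the viability read; nearly all actives have a fitted effect of over 30% in size.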 In outline: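 ICI-182,780 at 10.0nM final accompanies the compound titration (15 concentrations, 22hr, 37C) on VM7Luc4E2 cells. The CellTiter-Fluor fluorescence readout runs in the same wells as the luciferase assay.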

Assay [8] in a line: qHTS assay to identify small molecule antagonists of the TGF-beta/Smad signaling pathway - cell viability counter screen (AID 1346824). Note: nearly all actives have a fitted effect of over 50% in size. The gist of the method:
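SBE-bla HEK 293T cells, incubated overnight, then compound plus 0.25 ng/mL TGF-beta1 (stock added) for 5 hr at 37 C. Viability was read in the same wells by CellTiter-Glo luminescence after 30 min at room temperature.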

The nature of assay [9]: qHTS assay to identify small molecule agonists of the TGF-beta/Smad signaling pathway - cell viability counter screen (AID 1346829). Note: top concentration of the series differs between compounds; nearly all actives have a fitted effect of over 45% in size. In outline: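 After overnight seating at 37 C and 5% CO2, reporter cells got compounds for 5 hr and FRET substrate for 2 hr; cell viability then came from CellTiter-Glo luminescence.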
Assay [10] deals with Thyrotropin-releasing hormone receptor (Homo sapiens) (UniProt P34981). Briefly: qHTS assay to identify small molecule antagonists of the thyrotropin-releasing hormone receptor (TRHR) signaling pathway (AID 1346877; active = well fitted inhibition curve with a large enough effect in the repeat runs, not every such curve was filed as active; note: series mostly up to about 51 µM). In outline:
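Screening used HEK293 cells engineered with TRHR, with a brief 5 min room-temperature compound exposure preceding addition of TRH to 1 nM. The read-out was kinetic calcium-dye fluorescence, concentration-response from 15 doses in triplicate.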

Assay [11] has the same target. As to the kind of experiment: qHTS assay to identify small molecule agonists of the thyrotropin-releasing hormone receptor (TRHR) signaling pathway (AID 1346891; calls by dose curve;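 note: HEK293 cells expressing TRHR with calcium dye readout; series mostly up to about 58 µM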). The gist of the method:
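Kinetic fluorescence (3 min, 1 s intervals) reported intracellular calcium after compound transfer onto TRHR-Hek293 cells pre-loaded with dye for 2 h at 37 °C.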

A short description of assay [12]: qHTS assay to identify small molecule agonists of the androgen receptor (AR) signaling pathway in the presence of an antagonist - cell viability counter screen (AID 1259379).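 Note: MDA-kb2 human breast cancer cells carrying an MMTV luciferase reporter; series mostly up to about 92 µM; nearly all actives have a fitted effect of over 25% in size.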 The gist of the method:
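A CellTiter-Fluor read-out measured viability of MDA-kb2 reporter cells (MMTV promoter with AR and GR response elements). Treatment: nilutamide 3.0uM final with compounds at 15 concentrations, 16 hr, 37C, 0% CO2.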

Assay [13] is described as follows: qHTS assay to identify small molecule antagonists of the estrogen receptor beta (ER-beta) signaling pathway - cell viability counter screen (AID 1259382). Note: series mostly up to about 92 µM; nearly all actives have a fitted effect of over 55% in size. In outline: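 Agonist-stimulated (1nM E2) ER-beta-UAS-bla HEK293T cells are incubated with library compounds for 16 hr at 37C. Cell viability is then assessed in the reporter-assay wells by adding CellTiter-Glo and reading luminescence after 30 min.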

The nature of assay [14]: qHTS assay to identify small molecule agonists of the progesterone receptor (PR) signaling pathway - cell viability counter screen (AID 1346799; calls by dose curve; note: nearly all actives have a fitted effect of over 45% in size). The gist of the method:
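Viability was scored by ATP luminescence (CellTiter-Glo, 30 min, room temperature) in the same wells used for the reporter readout, after 16 hr compound exposure of PR-UAS-bla HEK293T cells.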

Assay [15] in a line: qHTS assay to identify small molecule agonists of the TGF-beta/Smad signaling pathway (AID 1346859; active = well fitted activation curve with a large enough effect in the signal ratio in the repeat runs, not every such curve was filed as active; the % refers to the signal ratio; note: series mostly up to about 77 µM). The gist of the method: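 Dual-wavelength fluorescence (460/530 nm emission) quantified beta-lactamase expression under the Smad binding element in HEK 293T cells following 5 hr compound treatment at 37 C.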
The target of assay [16] is Progesterone receptor (Homo sapiens) (UniProt P06401). Briefly: qHTS assay to identify small molecule agonists of the progesterone receptor (PR) signaling pathway (AID 1346784; calls by dose curve; note: nearly all actives have a fitted effect of over 30% in size; note: potency is the fitted concentration of half-maximal effect). The gist of the method: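 The screen uses PR-UAS-bla HEK 293T cells in charcoal-stripped serum (2%). Compounds are applied for 16 hr at 37C after a 6 hr pre-incubation, and reporter activity is detected with a FRET beta-lactamase substrate after 2 hr at room temperature.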
Chain of Progesterone receptor (Homo sapiens) (P06401 whole entry, looked up): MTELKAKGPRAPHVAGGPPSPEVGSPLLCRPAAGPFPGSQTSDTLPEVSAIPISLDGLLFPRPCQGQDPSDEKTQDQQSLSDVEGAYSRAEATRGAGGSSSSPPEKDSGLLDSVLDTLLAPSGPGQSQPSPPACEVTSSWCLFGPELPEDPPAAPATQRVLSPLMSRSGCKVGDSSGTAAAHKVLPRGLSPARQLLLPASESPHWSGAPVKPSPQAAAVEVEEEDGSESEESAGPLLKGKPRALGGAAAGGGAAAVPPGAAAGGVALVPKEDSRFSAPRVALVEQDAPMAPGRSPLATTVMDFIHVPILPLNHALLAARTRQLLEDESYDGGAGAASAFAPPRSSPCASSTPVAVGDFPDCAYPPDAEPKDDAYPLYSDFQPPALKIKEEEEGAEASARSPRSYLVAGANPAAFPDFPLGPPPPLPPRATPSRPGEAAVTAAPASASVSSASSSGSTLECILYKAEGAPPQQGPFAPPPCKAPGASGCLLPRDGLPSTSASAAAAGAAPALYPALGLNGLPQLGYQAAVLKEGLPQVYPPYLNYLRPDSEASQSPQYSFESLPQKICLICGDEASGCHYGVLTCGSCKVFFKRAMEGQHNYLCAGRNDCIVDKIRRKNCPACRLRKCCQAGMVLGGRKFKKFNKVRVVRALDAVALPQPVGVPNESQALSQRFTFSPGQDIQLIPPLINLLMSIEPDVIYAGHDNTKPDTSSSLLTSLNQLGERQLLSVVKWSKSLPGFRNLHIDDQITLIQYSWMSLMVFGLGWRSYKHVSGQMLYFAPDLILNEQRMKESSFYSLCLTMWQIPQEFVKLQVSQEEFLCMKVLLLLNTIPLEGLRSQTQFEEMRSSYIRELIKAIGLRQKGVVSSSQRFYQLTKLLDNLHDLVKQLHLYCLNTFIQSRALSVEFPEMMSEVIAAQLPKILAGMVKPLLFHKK

Assay [17] is described as follows: qHTS assay to identify small molecule antagonists of the progesterone receptor (PR) signaling pathway - cell viability counter screen (AID 1346798). Note: series mostly up to about 92 µM; nearly all actives have a fitted effect of over 50% in size. In outline:
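Viability was determined by ATP-based luminescence (CellTiter-Glo) in PR-UAS-bla HEK293T cells cultured in 2% charcoal-stripped serum and incubated 16 hr with compounds under R5020 stimulation.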

Assay [18] addresses Progesterone receptor (Homo sapiens) (UniProt P06401). Briefly: qHTS assay to identify small molecule antagonists of the progesterone receptor (PR) signaling pathway (AID 1346795; active = well fitted inhibition curve with a large enough effect in the signal ratio in the repeat runs, not every such curve was filed as active; the % refers to the signal ratio). The gist of the method: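 After 6 hr plating at 37C in 2% stripped-serum medium, PR-UAS-bla HEK293T cells got compounds, then 1 nM R5020. Sixteen hours later, LiveBLAzer substrate was applied for 2 hr at room temperature and fluorescence was recorded.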

A number with no mark means an inactive call. Records with an inconclusive call do not appear. The source made the active and inactive calls. Unless noted, calls come from the whole dose curve; as a rule, active = well fitted curve in the direction sought with a large enough effect in the repeat runs; inconclusive = weak or mixed curves; inactive = no such curve, though single readings can be large; an effect the other way counts as inactive or inconclusive.

Chain of Estrogen receptor (Homo sapiens) (P03372 whole entry, looked up): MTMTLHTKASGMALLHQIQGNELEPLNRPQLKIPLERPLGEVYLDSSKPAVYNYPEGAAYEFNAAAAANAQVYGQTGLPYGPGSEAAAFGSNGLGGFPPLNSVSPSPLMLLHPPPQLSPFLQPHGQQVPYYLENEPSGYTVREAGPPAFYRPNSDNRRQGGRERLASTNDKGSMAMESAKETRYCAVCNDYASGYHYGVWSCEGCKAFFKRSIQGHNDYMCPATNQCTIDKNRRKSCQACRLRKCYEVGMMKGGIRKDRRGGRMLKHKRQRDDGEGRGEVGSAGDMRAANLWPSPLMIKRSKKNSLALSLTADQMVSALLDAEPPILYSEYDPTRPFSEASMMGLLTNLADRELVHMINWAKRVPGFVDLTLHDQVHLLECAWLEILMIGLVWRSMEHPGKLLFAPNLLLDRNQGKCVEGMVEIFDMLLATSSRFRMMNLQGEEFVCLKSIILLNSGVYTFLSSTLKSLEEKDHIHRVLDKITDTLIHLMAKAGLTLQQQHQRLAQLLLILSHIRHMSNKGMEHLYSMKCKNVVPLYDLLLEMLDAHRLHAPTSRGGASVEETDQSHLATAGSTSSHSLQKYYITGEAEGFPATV
Chain of Thyrotropin-releasing hormone receptor (Homo sapiens) (P34981 whole entry, looked up): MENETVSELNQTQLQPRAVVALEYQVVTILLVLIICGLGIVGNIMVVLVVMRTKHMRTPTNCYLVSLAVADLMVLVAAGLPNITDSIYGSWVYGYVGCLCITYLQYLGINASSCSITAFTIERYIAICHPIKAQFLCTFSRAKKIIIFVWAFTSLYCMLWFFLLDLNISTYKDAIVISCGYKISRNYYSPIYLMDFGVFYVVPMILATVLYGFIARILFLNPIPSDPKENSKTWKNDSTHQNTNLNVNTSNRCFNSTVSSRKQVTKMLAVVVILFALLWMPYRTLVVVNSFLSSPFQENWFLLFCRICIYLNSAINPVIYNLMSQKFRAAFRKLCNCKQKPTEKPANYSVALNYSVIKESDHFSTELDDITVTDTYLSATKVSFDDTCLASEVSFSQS
Chain of Thyrotropin receptor (Homo sapiens) (P16473 whole entry, looked up): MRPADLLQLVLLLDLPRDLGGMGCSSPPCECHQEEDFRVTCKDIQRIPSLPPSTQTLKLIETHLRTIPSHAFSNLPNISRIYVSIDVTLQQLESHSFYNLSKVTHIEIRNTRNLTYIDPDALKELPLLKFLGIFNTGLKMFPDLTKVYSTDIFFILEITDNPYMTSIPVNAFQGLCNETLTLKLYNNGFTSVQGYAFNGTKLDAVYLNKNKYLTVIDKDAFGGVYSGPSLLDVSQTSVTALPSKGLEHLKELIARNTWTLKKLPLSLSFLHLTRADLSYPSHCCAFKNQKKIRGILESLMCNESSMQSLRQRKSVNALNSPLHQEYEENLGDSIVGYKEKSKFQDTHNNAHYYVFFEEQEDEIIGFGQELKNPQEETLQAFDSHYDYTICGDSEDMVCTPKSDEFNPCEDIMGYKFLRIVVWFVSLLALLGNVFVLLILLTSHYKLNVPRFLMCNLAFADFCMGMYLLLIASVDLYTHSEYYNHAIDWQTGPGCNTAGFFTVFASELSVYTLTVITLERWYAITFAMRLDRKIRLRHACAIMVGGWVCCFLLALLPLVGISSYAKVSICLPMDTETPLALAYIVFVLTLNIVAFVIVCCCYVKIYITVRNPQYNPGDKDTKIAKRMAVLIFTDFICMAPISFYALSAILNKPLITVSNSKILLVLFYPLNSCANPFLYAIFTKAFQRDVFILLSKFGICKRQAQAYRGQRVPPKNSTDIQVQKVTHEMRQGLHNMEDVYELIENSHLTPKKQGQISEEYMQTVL
Chain of Androgen receptor (Homo sapiens) (P10275 whole entry, looked up): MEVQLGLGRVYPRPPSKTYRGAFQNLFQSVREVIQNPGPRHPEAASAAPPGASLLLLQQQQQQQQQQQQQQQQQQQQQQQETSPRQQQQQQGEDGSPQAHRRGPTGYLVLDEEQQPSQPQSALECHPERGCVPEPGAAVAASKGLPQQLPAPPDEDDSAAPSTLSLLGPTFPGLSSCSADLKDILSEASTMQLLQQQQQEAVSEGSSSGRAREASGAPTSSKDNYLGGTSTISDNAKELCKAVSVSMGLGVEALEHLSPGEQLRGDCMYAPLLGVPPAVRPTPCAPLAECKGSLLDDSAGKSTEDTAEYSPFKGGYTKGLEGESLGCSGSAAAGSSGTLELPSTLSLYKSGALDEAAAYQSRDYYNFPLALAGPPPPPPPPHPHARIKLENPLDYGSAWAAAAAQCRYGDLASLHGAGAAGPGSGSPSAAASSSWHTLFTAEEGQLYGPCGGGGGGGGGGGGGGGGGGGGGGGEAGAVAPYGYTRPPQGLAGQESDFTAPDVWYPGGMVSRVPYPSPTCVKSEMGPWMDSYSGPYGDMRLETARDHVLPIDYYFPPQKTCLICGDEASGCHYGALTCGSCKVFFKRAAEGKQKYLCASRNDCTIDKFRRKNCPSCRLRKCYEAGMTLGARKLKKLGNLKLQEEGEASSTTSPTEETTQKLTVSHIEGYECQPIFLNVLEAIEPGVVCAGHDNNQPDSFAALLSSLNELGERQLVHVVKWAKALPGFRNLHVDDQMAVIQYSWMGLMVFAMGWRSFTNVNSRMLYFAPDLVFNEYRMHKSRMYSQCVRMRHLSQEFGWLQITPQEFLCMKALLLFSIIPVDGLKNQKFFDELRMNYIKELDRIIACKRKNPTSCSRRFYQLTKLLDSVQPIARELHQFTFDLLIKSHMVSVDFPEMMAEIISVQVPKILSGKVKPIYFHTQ

As for `O=C(O)C1(C(=O)Nc2ccc(Cl)cc2Cl)CC1`, the Potency entry in [1], in assay [3], in [4], in assay [5], in [6] and in assay [7] was “inactive” each time. Besides, the Potency entry in assay [8] and in [11] was “inactive” each time. The Potency in assay [2] was 15.4 µM (active). Further, the compound was classed as inactive in assay [9] and in assay [10].
Regarding `O=C(O)CC(=O)C(=O)O`, the Potency in [1] is 54.6 µM (active). For the same compound, the Potency entry in [12], in [2], in assay [13], in [6], in assay [14] and in assay [8] was “inactive” throughout. Further, the Potency result in [15] was “inactive”. In [9], the call was inactive.
For the compound `C[C@H]1C[C@H]2[C@@H]3CCC4=CC(=O)C=C[C@]4(C)[C@@]3(Cl)[C@@H](O)C[C@]2(C)[C@@]1(O)C(=O)CO`, the Potency result in assay [1], in [12], in [13], in [4], in [5] and in [7] was “inactive” each time. The Potency result in assay [17] and in assay [8] was “inactive” in each case. Moreover, the Potency in [16] is 0.0237 µM (active). The call in assay [9] and in [10] was inactive.
For `O=C(Nc1ccc(S(=O)(=O)N2CCOCC2)cc1)c1cc(Cl)ccc1NS(=O)(=O)c1ccc(Cl)s1`, in assay [1], the Potency was 26.6 µM (active). Further, the Potency result in assay [12], in [4], in assay [5], in assay [6], in [7] and in assay [16] was “inactive” each time. The Potency entry in assay [17], in [14], in assay [8], in assay [15] and in [11] was “inactive” each time. For the same compound, the outcome in [9] and in assay [10] was inactive.
Take `CC(=O)[O][Al][O]C(C)=O`: the Potency result in assay [1], in assay [12], in [13], in assay [5], in assay [7] and in [16] was “inactive” each time. Further, the Potency entry in assay [18], in assay [17], in [8] and in assay [15] was “inactive” throughout. The result in assay [9] was inactive.
For the compound `CCOC(=O)C(F)(F)F`, the Potency result in [1], in assay [12], in assay [2], in assay [13], in [5] and in assay [6] was “inactive” each time. For the same compound, the Potency entry in [7], in assay [16], in [17], in assay [8], in assay [15] and in assay [11] was “inactive” in each case. Also, the result in assay [9] and in assay [10] was inactive.
As for `CNC(=O)CN(CCN(CCN(CC(=O)[O-])CC(=O)NC)CC(=O)[O-])CC(=O)[O-].O.[Gd+3]`, the Potency entry in [1], in [12], in assay [2], in assay [13], in assay [4] and in assay [7] was “inactive” in each case. Besides, the Potency entry in assay [16], in [18], in assay [17], in assay [14], in [15] and in assay [11] was “inactive” in each case. Besides, the compound was classed as inactive in assay [9] and in assay [10].
Regarding `COC(C)OC`, the Potency entry in assay [1], in assay [12], in assay [2], in assay [13], in assay [4] and in [6] was “inactive” in each case. Further, the Potency result in assay [8], in assay [15] and in assay [11] was “inactive” in each case. For the same compound, the result in [9] and in assay [10] was inactive.
For `O=C1CCC(=O)O1`, the Potency entry in [1], in [12], in assay [2], in assay [13], in assay [4] and in assay [7] was “inactive” each time. The Potency result in assay [18], in [17], in [14], in assay [8], in assay [15] and in [11] was “inactive” each time. Also, the result in assay [9] and in [10] was inactive.
`CCC(C)c1cc(C(C)(C)C)c(O)c(C(C)(C)C)c1` (stereo unspecified): the Potency result in assay [1], in [12], in assay [2], in assay [5], in [6] and in assay [7] was “inactive” each time. Moreover, the Potency entry in assay [16], in [17], in [14] and in [8] was “inactive” each time. In addition, the call in assay [9] and in assay [10] was inactive.
